# Screening results from PubChem BioAssay.
# Calb FLC: affects C. albicans growth with fluconazole. growth inhibition, % (no concentration beside the values). 300,000 tested, 0.57% active. C. albicans CaCi-2 (fluconazole-resistant clinical isolate) + fluconazole, Alamar Blue growth, 48 h;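 active = growth inhibition above about 58% in most replicates, limit read from the data, passing the limit was not always enough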;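 note: all wells also contain fluconazole at 8 µg/ml as a sub-toxic cotreatment; 0% = median of DMSO wells and 100% = median of geldanamycin control wells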
# Beta cell apopt: beta cell apoptosis inhibition. INS-1E cytokine-induced death, ATP luminescence, 48 h; percent of positive-control rescue, neutral wells zero. protection from apoptosis, % (concentration not given with the values). 300,000 tested, 0.8% active;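 active = Every replicate reaches about 75%, or at least half do and their mean reaches it too, limit read from the data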;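 note: 0% = cytokine-treated negative control wells and 100% = positive control rescue; higher means more ATP so stronger rescue from cytokine killing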
# PP1 counter: PP1-alpha (human) inhibition in PP5 counter-screen. purified PP1alpha, OMFP fluorescence. inhibition, % at 6.7 µM. 320,000 tested, 0.9% active. AID 2235. P62136;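 active = inhibition above the mean inhibition of all tested compounds plus 3 SD, computed separately for each screening campaign, cut at about 15% in these data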
# CSC inhib: blocks cancer stem cells; cancer stem cell-like cells viability, luminescence; inhibition, % at 7.5 µM; 300,000 tested, 1.1% active; in the data active = inhibition above about 75%; tested in HMLE shEcad cells
# PP5 inh: PP5 (human) phosphatase inhibition. P53041. purified PP5c, OMFP substrate fluorescence. inhibition, % at 6.7 µM. 320,000 tested, 0.18% active. AID 1987;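 active = inhibition above the campaign's mean inhibition across all tested compounds plus 3 SD, cut at about 9.5% in these data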;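 note: 0% = DMSO only and 100% = 100 µM cantharidin control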
# Mdm2-MdmX inh: human Mdm2/MdmX binding inhibition; SaOS-2 split-luciferase Mdm2/MdmX complementation, luminescence; inhibition, % at 8 µM; 330,000 tested, 3% active; AID 485346;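 active = inhibition of at least 50% at 8 µM in the primary screen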
# Target sequence (O15151 whole entry, looked up): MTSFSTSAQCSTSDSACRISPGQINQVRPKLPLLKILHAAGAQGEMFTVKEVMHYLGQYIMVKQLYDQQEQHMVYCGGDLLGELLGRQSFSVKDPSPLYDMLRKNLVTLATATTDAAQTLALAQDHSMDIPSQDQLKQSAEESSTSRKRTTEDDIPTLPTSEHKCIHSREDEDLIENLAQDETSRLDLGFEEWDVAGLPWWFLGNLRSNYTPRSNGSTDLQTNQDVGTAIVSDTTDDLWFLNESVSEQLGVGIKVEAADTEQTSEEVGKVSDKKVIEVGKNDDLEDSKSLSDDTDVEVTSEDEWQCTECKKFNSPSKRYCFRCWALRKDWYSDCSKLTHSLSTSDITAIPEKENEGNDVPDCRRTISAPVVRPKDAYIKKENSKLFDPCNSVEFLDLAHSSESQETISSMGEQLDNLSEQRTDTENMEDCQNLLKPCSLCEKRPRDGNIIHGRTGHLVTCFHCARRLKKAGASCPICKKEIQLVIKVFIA
# Target sequence (Q00987 whole entry, looked up): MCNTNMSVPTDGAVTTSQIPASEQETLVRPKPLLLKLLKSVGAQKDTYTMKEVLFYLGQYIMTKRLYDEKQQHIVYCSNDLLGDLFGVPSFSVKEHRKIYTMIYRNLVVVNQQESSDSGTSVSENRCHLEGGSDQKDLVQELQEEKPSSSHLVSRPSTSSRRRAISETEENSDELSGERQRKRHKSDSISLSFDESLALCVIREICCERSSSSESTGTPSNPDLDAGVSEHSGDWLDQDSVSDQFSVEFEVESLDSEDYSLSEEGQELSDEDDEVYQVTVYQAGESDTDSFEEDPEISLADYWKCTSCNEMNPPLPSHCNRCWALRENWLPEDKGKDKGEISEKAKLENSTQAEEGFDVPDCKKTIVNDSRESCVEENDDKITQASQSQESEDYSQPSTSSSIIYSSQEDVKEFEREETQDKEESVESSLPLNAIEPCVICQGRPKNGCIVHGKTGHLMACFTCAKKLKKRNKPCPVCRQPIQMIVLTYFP
# Numbers without * were called inactive; u = inconclusive; x = not tested or not shown. Rows were chosen to be rich in hits. Some 4.9% of all compounds tested hit in one or more screens of this group.
SMILES,Calb FLC,Beta cell apopt,PP1 counter,CSC inhib,PP5 inh,Mdm2-MdmX inh
CCN1CCN(c2ccc(S(=O)(=O)N3CCCCC3)cc2NC(=O)c2sccc2C)CC1,-14,0,0,-4,0,5
N/C(=N\OC(=O)c1ccc2c(c1)OCO2)c1cccc(Br)c1,14,-9,-9,-9,1,10
O=C(NNC(=O)C1CC(=O)N(Cc2ccccc2)C1)c1ccc(Br)cc1 (configuration not stated),3,-2,-2,-3,2,21
CN(C)CCCN(C(=O)c1ccc(S(=O)(=O)N(C)C2CCCCC2)cc1)c1nc2ccc(F)cc2s1,-9,3,-1,-10,0,34
O=C(COC(=O)COc1ccccc1)Nc1ccc(S(=O)(=O)N2CCOCC2)cc1,5,1,-4,10,-1,11
CC(=O)Nc1nnc(-c2ccco2)o1,4,-7,-2,8,-2,-4
O=C(Nc1nc(-c2ccccc2)nc2ccccc12)c1ccc(F)cc1,-13,3,16*,x,2,37
CS(=O)(=O)c1sc2nc(-c3cccs3)cc(-c3ccccc3)c2c1N,11,2,2,99*,0,-28
COc1cc(C(=O)Nc2cccc(NC(=O)c3ccccc3)c2)cc(OC)c1OC,-7,x,-1,0,2,29
COc1ccc(O[C@H]2C=C[C@@H](c3ccccc3)O[C@@H]2CO/N=C(\C)CCN2CCc3nc(-c4ccccc4)c(-c4ccccc4)cc3C2)cc1,18,7,19*,47,2,16
O=C1NC(=Nc2ccc(O)cc2)S/C1=C\C=C\c1ccco1,12,0,16*,24,0,27
Clc1ccc(OCCN2CCN(c3ncnc4sccc34)CC2)cc1,100*,106*,-2,19,0,17
C/C(NC(=O)c1cccc(F)c1)=C1/C(=O)C[C@@H]2[C@H]1C2(C)C,17,-1,0,92*,1,-8
COc1c(C)cccc1C(=O)Nc1ccc(N2CCN(C(=O)c3ccccc3C)CC2)cc1,x,-7,-2,33,5,47
COc1ccc(-c2cn(Cc3ccc([N+](=O)[O-])cc3)nn2)cc1,16,-2,6,12,0,7
Cc1nc2sccn2c(=O)c1CCN1CCC(=C(c2ccc(F)cc2)c2ccc(F)cc2)CC1,x,-2,-1,79*,7,37
CCC1(c2ccc(Cl)cc2)NC(=S)N(c2ccccc2)N1 (configuration not stated),117*,-4,-1,-4,-1,-49
COC(=O)C1=C(C)N(Cc2ccccc2)C(=NCCCCO)N[C@H]1c1ccccc1,11,6,16*,-6,3,-1
CC(=O)Nc1ccccc1OCC(=O)c1cc(C)n(Cc2cccs2)c1C,4,111*,3,37,-1,-9
COc1ccccc1C(=O)Nc1ccc(OCC(=O)N2CCCCC2C)cc1 (configuration not stated),x,x,-4,x,-1,0
O=C(O)/C=C/C(=O)Nc1ccc(Cc2ccc(NC(=O)/C=C/C(=O)O)cc2)cc1,-2,1,3,10,3,9
Nc1ccc(Sc2ccc([N+](=O)[O-])cc2)cc1,93*,-3,1,6,5,17
COc1cccc2sc(Nc3nc(-c4ccccn4)cs3)nc12,-38,111*,17*,x,1,43
Cn1ccnc1/C(=N\NC(=O)c1ccccc1)c1cccc([N+](=O)[O-])c1,u,0,1,-6,1,2
O=C(c1ccc(-c2cc3ccccc3oc2=O)cc1)N1CCN(c2ccc(Cl)cc2[N+](=O)[O-])CC1,9,9,16*,-10,4,30
CC(C)(C)c1ccc(Cn2nnc3c(=O)[nH]c(C4CCCN(C(=O)c5cccs5)C4)nc32)cc1 (configuration not stated),12,-3,16*,79*,3,23
CCOc1ccc(CN2CCN(C3CCSCC3)CC2CCO)cc1 (configuration not stated),0,-2,-6,-2,0,3
CCOC(=O)NNc1ccccc1,4,0,-4,12,0,-8
